Among all 39,000 compounds or so, about 1,500 (3.8%) were called active. The sample as a whole holds a higher share of actives than the screen did.
test system: HSkMC (human skeletal muscle cells); test: cytotoxicity call (relative viability < 0.9); conditions: 10 µM

Structure (SMILES)	cytotoxicity call
O=C(C[C@H]1CC[C@@H](NS(=O)(=O)c2ccc(F)cc2)[C@H](CO)O1)N1CCC(Cc2ccccc2)CC1	inactive
C[C@@H]1CN([C@@H](C)CO)C(=O)Cc2cc(NC(=O)Nc3ccc4c(c3)OCO4)ccc2O[C@H]1CN(C)Cc1ccc(C(F)(F)F)cc1	inactive
Cc1n[nH]c(N/N=C/c2ccccn2)nc1=O	active
COc1ccc(NC(=O)N(C)C[C@H]2Oc3ccc(NS(=O)(=O)c4c(C)noc4C)cc3C(=O)N([C@@H](C)CO)C[C@H]2C)cc1	inactive
C[C@H]1CN([C@@H](C)CO)C(=O)Cc2cc(NS(=O)(=O)c3ccc(F)cc3)ccc2O[C@H]1CN(C)Cc1ccc(Cl)c(Cl)c1	inactive
O=C(C[C@H]1C=C[C@@H](NC(=O)c2ccncc2)[C@@H](CO)O1)NCc1ccncn1	inactive
Cc1nnc(SCC2=C(C(=O)O)N3C(=O)[C@@H](NC(=O)Cn4cnnn4)[C@H]3SC2)s1	inactive
CC(C)NC(=O)Nc1ccc2c(c1)CC(=O)N([C@H](C)CO)C[C@H](C)[C@@H](CN(C)S(=O)(=O)c1ccc(Cl)cc1)O2	inactive
C[C@@H]1CN([C@@H](C)CO)C(=O)c2cc(NC(=O)Nc3ccc(F)cc3)ccc2O[C@H]1CN(C)Cc1ccc(Oc2ccccc2)cc1	inactive
Cc1cccc([C@@H](N)c2nccn2C)c1	inactive
C[C@H](CO)N1C[C@H](C)[C@H](CN(C)C(=O)Nc2ccc(C(F)(F)F)cc2)Oc2ccc(NC(=O)Nc3ccc(C(F)(F)F)cc3)cc2C1=O	inactive
O=C1[C@@H]2[C@H](C(=O)N1c1ccccc1)C13COC[C@H](c4ccccc4)N1C(=O)C2(C(=O)NCc1ccccc1)O3 (stereo not given in full)	inactive
O=C(C[C@@H]1CC[C@@H]2[C@H](COC[C@H](O)CN2S(=O)(=O)c2ccccc2)O1)N[C@@H]1CCN(Cc2ccccc2)C1	inactive
O=C(C1=C[C@H](c2ccc(C(F)(F)F)cc2)C[C@H](OCc2ccc(CO)cc2)O1)N1CCN(Cc2ccc3c(c2)OCO3)CC1	inactive
Cc1ccc(S(=O)(=O)N[C@@H](Cc2ccccc2)C(=O)NCCn2cc(CCC(=O)NO)nn2)cc1	inactive
Cc1ccc(S(=O)(=O)N(C)C[C@H]2Oc3ccc(NC(=O)Nc4ccc(C(F)(F)F)cc4)cc3C(=O)N([C@H](C)CO)C[C@H]2C)cc1	active
O=C(CCCCn1c(=O)[nH]c2ccccc2c1=O)N1CCN(c2ncccn2)CC1	inactive
C[C@H]1CN([C@@H](C)CO)C(=O)Cc2cc(NS(=O)(=O)c3ccc(Cl)cc3)ccc2O[C@@H]1CN(C)Cc1ccc(-c2ccccc2)cc1	inactive
Cc1noc(C)c1S(=O)(=O)Nc1ccc2c(c1)C(=O)N([C@H](C)CO)C[C@H](C)[C@@H](CN(C)C(=O)Nc1ccc(F)cc1)OCCCC[C@H](C)O2	inactive
Cc1cccc(C(=O)N2CCC[C@@H](Cn3cc(C(C)(C)N)nn3)C2)c1C	inactive
C[C@@H]1CCCCO[C@H](CN(C)Cc2ccc3c(c2)OCO3)[C@@H](C)CN([C@H](C)CO)C(=O)c2cc(NC(=O)Nc3ccc(C(F)(F)F)cc3)ccc2O1	active

Structure (SMILES)	cytotoxicity call
C[C@@H]1CN([C@@H](C)CO)C(=O)Cc2cc(NS(=O)(=O)c3ccccc3)ccc2O[C@@H]1CN(C)Cc1ccc(Cl)c(Cl)c1	active
[N-]=[N+]=Nc1ccccc1[C@H]1OC(c2ccc(OCCCO)cc2)=N[C@@]1(CCS(=O)(=O)c1ccccc1)C(=O)N1CCCCC1	inactive
C[C@H]1CN([C@@H](C)CO)C(=O)c2cccc(NC(=O)Nc3cccc4ccccc34)c2O[C@@H]1CN(C)C(=O)Nc1ccc(C(F)(F)F)cc1	active
C[C@@H]1CCCCO[C@H](CN(C)CC2CCCCC2)[C@H](C)CN([C@H](C)CO)C(=O)c2cc(NC(=O)CCC(F)(F)F)ccc2O1	inactive
Oc1cccc(c1)/C/1=C/2\CC/C(=C(\c3cccc(c3)O)c3ccc([nH]3)/C(=C\3/C=CC(=N3)/C(=C\3/C=CC1=N3)c1cccc(c1)O)c1cccc(c1)O)N2	active
Cc1noc(C)c1S(=O)(=O)Nc1ccc2c(c1)C(=O)N([C@@H](C)CO)C[C@H](C)[C@H](CN(C)Cc1ccc(Cl)c(Cl)c1)OCCCC[C@@H](C)O2	inactive
CCS(=O)(=O)N1C[C@]2(CN(C2)C(=O)c2ccc3c(c2)OCO3)c2c(n(c3cc(ccc23)OC)C)[C@@H]1CO	inactive
C[C@@H]1CN([C@H](C)CO)C(=O)c2cc(C#Cc3ccccc3F)cnc2O[C@H]1CN(C)C(=O)c1ccc2c(c1)OCO2	inactive
C=CCC[C@@H](Cc1ccc(F)cc1)C(=O)OC[C@H]1CCCN1C(=O)[C@H](CC=C)CC(=O)N(CCO)Cc1ccccc1	inactive
C[C@H]1CN([C@@H](C)CO)C(=O)c2cccc(NC(=O)Nc3cccc4ccccc34)c2O[C@H]1CN(C)C(=O)Nc1cccc2ccccc12	inactive
C[C@@H](O[C@H]1OCCN(Cc2n[nH]nc2CN(C)C)[C@H]1c1ccc(F)cc1)c1cc(C(F)(F)F)cc(C(F)(F)F)c1	inactive
C[C@H]1CN([C@@H](C)CO)C(=O)Cc2cc(NC(=O)C3CC3)ccc2O[C@H]1CN(C)S(=O)(=O)c1ccc(F)cc1	inactive
C[C@H](CO)N1C[C@H](C)[C@@H](CN(C)C(=O)CCCN(C)C)OCc2cn(nn2)CCCC1=O	inactive
COCC#Cc1cnc2c(c1)C(=O)N([C@@H](C)CO)C[C@@H](C)[C@@H](CN(C)S(=O)(=O)c1ccccc1)O2	inactive
C[C@H](CO)N1C[C@H](C)[C@@H](CN(C)S(=O)(=O)c2ccc(F)cc2)Oc2ccc(NC(=O)Nc3cccc4ccccc34)cc2C1=O	inactive
COc1ccc(NC(=O)N(C)C[C@@H]2Oc3c(NC(=O)Nc4cccc5ccccc45)cccc3C(=O)N([C@@H](C)CO)C[C@@H]2C)cc1	inactive
C[C@@H]1CN([C@@H](C)CO)C(=O)c2cc(NC(=O)Nc3ccc(C(F)(F)F)cc3)ccc2O[C@@H]1CN(C)Cc1ccc(C(F)(F)F)cc1	active
C[C@@H]1CCCCO[C@H](CN(C)C(=O)Nc2ccc(F)cc2)[C@H](C)CN([C@@H](C)CO)C(=O)c2cc(NC(=O)NC3CCCCC3)ccc2O1	inactive
C[C@H]1CN([C@@H](C)CO)C(=O)Cc2cc(NC(=O)Cc3ccccc3)ccc2O[C@@H]1CN(C)S(=O)(=O)c1cn(C)cn1	inactive
C[C@H](O)C#Cc1ccc2c(c1)O[C@@H](CN(C)C(=O)Nc1ccccc1)[C@@H](C)CN([C@H](C)CO)S2(=O)=O	inactive
C[C@@H]1CN([C@@H](C)CO)C(=O)c2cccc(NC(=O)Nc3ccc(C(F)(F)F)cc3)c2O[C@@H]1CN(C)CC1CCCCC1	inactive

Structure (SMILES)	cytotoxicity call
CCOC(=O)[C@H]1C/C=C/C[C@H](C(=O)OCC)C(=O)O[C@H]2[C@@H](OC)O[C@H](CO)[C@@H](OC(=O)Nc3ccc4c(c3)OCO4)[C@@H]2OC1=O	active
CC(C)[Si]1(C(C)C)OCc2cc(-c3ccc(-c4ccc(Cl)c(Cl)c4)o3)nc(-c3ccccc3)c21	inactive
CC(=O)N1Cc2cc(C(=O)NCc3cccc(F)c3)nc(-c3cccc(C4=CCCCC4)c3)c2[C@@H]1CCO	inactive
Cc1noc(C)c1NC(=O)Nc1ccc2c(c1)CC(=O)N([C@@H](C)CO)C[C@@H](C)[C@@H](CN(C)Cc1ccc(-c3ccccc3)cc1)O2	inactive
C[C@@H]1CCCCO[C@@H](CN(C)C(=O)Nc2cccc3ccccc23)[C@@H](C)CN([C@H](C)CO)C(=O)c2cc(NC(=O)Nc3cccc4ccccc34)ccc2O1	inactive
C[C@@H]1CN([C@H](C)CO)C(=O)Cc2cc(NC(=O)Nc3ccccc3)ccc2O[C@H]1CN(C)Cc1ccc(Cl)c(Cl)c1	active
COc1ccc(S(=O)(=O)Nc2ccc3c(c2)C(=O)N([C@H](C)CO)C[C@@H](C)[C@H](CN(C)Cc2ccc(C(F)(F)F)cc2)OCCCC[C@H](C)O3)cc1	inactive
CC(=O)N(C)C[C@H]1Oc2cc(C#CCN(C)C)ccc2S(=O)(=O)N([C@H](C)CO)C[C@H]1C	inactive
CC(C)NC(=O)Nc1ccc2c(c1)C(=O)N([C@@H](C)CO)C[C@@H](C)[C@H](CN(C)S(=O)(=O)c1cn(C)cn1)OCCCC[C@@H](C)O2	inactive
CC(C)NC(=O)N(C)C[C@@H]1Oc2c(NC(=O)NC3CCCCC3)cccc2C(=O)N([C@@H](C)CO)C[C@@H]1C	inactive
COc1ccc(CN(C)C[C@@H]2OCCCC[C@H](C)Oc3ccc(NC(=O)Nc4cccc5ccccc45)cc3C(=O)N([C@H](C)CO)C[C@H]2C)cc1	active
CC(C)[C@@H](N)c1ncnn1C	inactive
COc1cccc(NC(=O)N2C[C@H](O)COC[C@@H]3O[C@@H](CC(=O)NC4Cc5ccccc5C4)CC[C@H]32)c1	inactive
CCNC(=O)C[C@H]1C=C[C@H](NC(=O)C2CC2)[C@@H](CO)O1	inactive
C[C@@H]1CN([C@@H](C)CO)C(=O)c2cccc(NC(=O)Nc3ccc(C(F)(F)F)cc3)c2O[C@@H]1CN(C)C(=O)NC1CCCCC1	inactive
CC(C)CC#Cc1ccc2c(c1)O[C@H](CN(C)C(=O)c1ccccn1)[C@@H](C)CN([C@H](C)CO)S2(=O)=O	inactive
Nc1ncn([C@@H]2O[C@H](CO)[C@@H](O)[C@H]2O)c(=O)n1	active
Cc1noc(C)c1NC(=O)Nc1ccc2c(c1)C(=O)N([C@H](C)CO)C[C@H](C)[C@H](CN(C)C(=O)Nc1cccc3ccccc13)OCCCC[C@H](C)O2	active
C[N+](C)(C)CCCCCC[N+](C)(C)C.[Br-].[Br-]	inactive
CN(C)CCOc1c(Br)cc(/C=C/C(=O)NCCCOc2c(Br)cc(CCN(C)C)cc2Br)cc1Br	inactive
C[C@@H]1CN([C@@H](C)CO)C(=O)c2cccc(NC(=O)c3nc4ccccc4s3)c2O[C@H]1CN(C)S(=O)(=O)c1cn(C)cn1	inactive

— the antibiotic and cytotoxicity screens of Wong et al. (2023)
